This is a sample that favours compounds with a hit; in the whole collection about 19% have one here.
ELG1 repair inh: qHTS screen for small molecules that inhibit ELG1-dependent DNA repair in human embryonic kidney (HEK293T) cells expressing luciferase-tagged ELG1 | HEK293T ELG1-luciferase reporter, luminescence, 16 h; DNA damage induced by 5-fluorouridine | Potency, µM (top dose mostly 46.1 µM), without a hit: at the highest dose activity change, negative = inhibition, usual class: inhibitors | hit rate 2.3% among 330,000 | AID 504467, 2011; further: potency means the concentration at half of the fitted maximal effect; nearly all actives have a fitted effect of over 55% in size
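In this reporter screen, reduction of luminescence relative to DMSO vehicle indicated activity. Compounds and 5-fluorouridine were added together to 2,000 cells per well, incubated for 16 hr at 37 °C, then developed with ONE-Glo.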
IL-1B inflam inh: qHTS for Inhibitors of Inflammasome Signaling: IL-1-beta AlphaLISA Primary Screen | hit rate 4.7% among 360,000 | THP-1 LPS/ATP IL-1B secretion, AlphaLISA, 16 h; active compounds read low | activity change, % at 57.5 µM; in the data active means activity change below about -50%; inconclusive means mostly about -30% to -49%
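THP-1 cells pretreated 1 hr with compounds (up to 57.5 uM final), then stimulated with LPS (250 ng/mL final) plus ATP (1.25 mM final); secreted IL-1B measured by AlphaLISA after 16 hr, decreased signal indicating inhibition.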
HT1080-NT tox: qHTS for induction of synthetic lethality in tumor cells producing 2HG: qHTS for the HT-1080-NT fibrosarcoma cell line | HT-1080-NT fibrosarcoma viability, CellTiter-Glo ATP luminescence, 48 h | Potency, µM (doses to about 46.1 µM), inactives show at the top dose activity, negative = less viability, hits mostly cytotoxic | hit rate 1.6% among 360,000;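 further: NT is the 2HG producing partner of a matched IDH1 knockdown line; potency means the concentration at half of the fitted maximal effect; 0% = DMSO-treated cells and -100% = media-only wells without cells; nearly all actives have a fitted effect of over 55% in size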
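Viability by CellTiter-Glo luminescence after 48 h compound exposure at 37C of HT-1080-NT cells (750/well, RPMI, 5% FBS). % activity scaled between DMSO wells and medium-only wells, then curve-fitted and categorized by curve class.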
TDP1 cell noCPT: qHTS for Inhibitors of human tyrosyl-DNA phosphodiesterase 1 (TDP1): qHTS in cells in absence of CPT; DT40 Tdp1-/- hTDP1 cells, no CPT, ATP luminescence, 48 h; Potency, µM (series often up to 46.2 µM), for the others: at the highest dose activity change, negative = growth inhibition, usual class: inhibitors; hit rate 15% among 420,000; AID 686978, 2013; further: potency means the concentration at half of the fitted maximal effect; nearly all actives have a fitted effect of over 55% in size
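Compound effects on proliferation are scored in DT40 Tdp1-/-;hTDP1 cells in the absence of CPT. ATP levels (CellTiter-Glo luminescence) are recorded after a ≥48 hr, 37 °C incubation.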
HT1080 IDH1KD tx: qHTS for induction of synthetic lethality in tumor cells producing 2HG: qHTS for the HT-1080-IDH1KD cell line | HT-1080 IDH1 knockdown viability, ATP luminescence, 48 h | Potency, µM (highest dose often 46.1 µM), without a hit: top-dose activity, negative = toxicity, usual class: cytotoxic | hit rate 2% among 360,000;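 further: potency means the concentration at half of the fitted maximal effect; 0% = DMSO wells and -100% = cell-free medium wells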
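In this qHTS, HT-1080 cells depleted of IDH1 are exposed for 48 h at 37 °C to compound titrations. Toxicity is scored from CellTiter-Glo luminescence, with DMSO as full viability and medium alone as none.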
DT40 TDP1 CPT: qHTS for Inhibitors of human tyrosyl-DNA phosphodiesterase 1 (TDP1): qHTS in cells in presence of CPT; chicken DT40 Tdp1-/-;hTDP1 cells + 20 nM CPT, ATP luminescence, 48 h; Potency, µM (series often up to 46.2 µM), inactives show at the top dose activity change, negative = growth inhibition, most hits filed as inhibitors; hit rate 12% among 420,000; AID 686979, 2013; further: potency means the concentration at half of the fitted maximal effect; nearly all actives have a fitted effect of over 55% in size
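Cell growth measured by CellTiter-Glo luminescence after a minimum 48 h, 37 C compound exposure with 20 nM CPT in Tdp1-knockout DT40 cells stably expressing hTDP1, seeded 400/well; qHTS titration format.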
An asterisk follows results filed as active; ! = a repeat was not active; [ ] = dose if it differs, or a comment. Unless noted, the call rests on the fitted dose curve; in most records, active means well fitted curve in the direction sought with a large enough effect; inconclusive means small, poorly fitted or top-dose-only effect, or another doubt; inactive means no such curve, though single readings can be large; an effect the other way counts as inactive or inconclusive. Unless noted, on the % scale 0 is the no-effect control and ±100 the full control effect.

CCOC(=O)c1ccc(S(=O)(=O)Nc2cc(S(=O)(=O)N3CCOCC3)ccc2O)cc1 was read as ELG1 repair inh 3%, IL-1B inflam inh 12, HT1080-NT tox 6%, TDP1 cell noCPT inconclusive, HT1080 IDH1KD tx 1% and DT40 TDP1 CPT inconclusive.
COc1ccc(Cn2c(C)nc3c(c2=O)c2nc4ccccc4nc2n3Cc2ccco2)cc1 was read as IL-1B inflam inh 0, HT1080-NT tox inconclusive, TDP1 cell noCPT 8.2µM*, HT1080 IDH1KD tx inconclusive and DT40 TDP1 CPT 15µM*.
Screening CCN(CC)CCN(C(=O)CN1C(=O)CCC1=O)c1nc2cc3c(cc2s1)OCO3 returned ELG1 repair inh 13%, IL-1B inflam inh -16, HT1080-NT tox 4%, TDP1 cell noCPT -17%, HT1080 IDH1KD tx 7% and DT40 TDP1 CPT -16%.
Screening Cc1ccc(C)c(C(=O)COc2ccc(C)nc2[N+](=O)[O-])c1 returned ELG1 repair inh 9%, IL-1B inflam inh 42, HT1080-NT tox inconclusive, TDP1 cell noCPT 15µM*, HT1080 IDH1KD tx inconclusive and DT40 TDP1 CPT 7.3µM*.
Screening N#Cc1ccc(CN2CCN(C(=O)CCNS(=O)(=O)c3ccc(F)c(F)c3)CC2)cc1 returned ELG1 repair inh 0%, IL-1B inflam inh 28, HT1080-NT tox 1%[9.24 µM], TDP1 cell noCPT -18%, HT1080 IDH1KD tx 2% and DT40 TDP1 CPT -27%.
`COc1cccc(/C=C2\SC(=O)N(CCC(=O)N3CCC(C(=O)O)CC3)C2=O)c1` gave ELG1 repair inh 23%, IL-1B inflam inh 36, HT1080-NT tox 8%, TDP1 cell noCPT 2%, HT1080 IDH1KD tx 11% and DT40 TDP1 CPT -3%.
Cc1ccc(-c2nn3c(C)nnc3c3ccccc23)cc1S(=O)(=O)NCC(C)O (stereo not drawn) was read as TDP1 cell noCPT -59% and DT40 TDP1 CPT inconclusive.
Screening CCOC(=O)c1ccc(N2C(=O)c3n[nH]c(-c4ccco4)c3C2c2ccc(C)cc2)cc1 (stereo not drawn) returned TDP1 cell noCPT 10µM* and DT40 TDP1 CPT 26µM*.
For O=C(/C=C/c1ccco1)Nc1ccccc1N1CCCC1 the results were ELG1 repair inh 15%, IL-1B inflam inh -7, HT1080-NT tox -10%, TDP1 cell noCPT inconclusive, HT1080 IDH1KD tx -8% and DT40 TDP1 CPT inconclusive.
`Cc1nc2cnc(Nc3ccccc3)nc2n(CCc2ccccc2)c1=O` gave TDP1 cell noCPT -30% and DT40 TDP1 CPT -11%.
Screening O=C(NC1CCCC1)c1sc(=S)n2c1[nH]c(=O)c1ccccc12 returned ELG1 repair inh inconclusive, IL-1B inflam inh -85*, HT1080-NT tox -2%, TDP1 cell noCPT inconclusive, HT1080 IDH1KD tx -42% and DT40 TDP1 CPT 21µM*.
`CC(=O)Nc1c(Cl)cc(Cl)c2c1Cc1cc(Cl)ccc1-2` gave IL-1B inflam inh 34, HT1080-NT tox -4%, TDP1 cell noCPT inconclusive, HT1080 IDH1KD tx 6% and DT40 TDP1 CPT inconclusive.
O=C(Nc1ccc(S(=O)(=O)N2CCCC2)cc1)c1ccc([N+](=O)[O-])cc1 was read as ELG1 repair inh 9.2µM*, IL-1B inflam inh 4, HT1080-NT tox -3%, TDP1 cell noCPT -15%, HT1080 IDH1KD tx -5% and DT40 TDP1 CPT 1%.
Screening CC(C)(C)n1nc(-c2ccc(Cl)cc2)c2c(N)ncnc21 returned ELG1 repair inh 11%, IL-1B inflam inh -9, HT1080-NT tox -20%, TDP1 cell noCPT 18µM*!, HT1080 IDH1KD tx inconclusive and DT40 TDP1 CPT 8.2µM*!.
CCc1nnc(NC(=O)CSc2nc3cccnc3n2Cc2ccccc2)s1 was read as ELG1 repair inh -38%, IL-1B inflam inh 15, HT1080-NT tox 6%, TDP1 cell noCPT -8%, HT1080 IDH1KD tx 6% and DT40 TDP1 CPT -19%.
`Cc1cccc(C)c1N1C(=O)c2ccccc2NC(=O)C1C(=O)Nc1ccc(N2CCOCC2)cc1` (stereo not drawn) gave IL-1B inflam inh 12, HT1080-NT tox -1%, TDP1 cell noCPT 15µM*, HT1080 IDH1KD tx 9% and DT40 TDP1 CPT inconclusive.
Screening COCc1c(C(=O)NCCOc2ccc(Cl)cc2)oc2ccccc12 returned ELG1 repair inh -5%, IL-1B inflam inh 3, HT1080-NT tox -6%, TDP1 cell noCPT 23µM*, HT1080 IDH1KD tx 0% and DT40 TDP1 CPT 26µM*.
Screening Nc1ccc(C(=O)NCC2(c3ccccc3)CCCC2)cc1 returned ELG1 repair inh 7%, IL-1B inflam inh -13, HT1080-NT tox 7%, TDP1 cell noCPT inconclusive, HT1080 IDH1KD tx 17% and DT40 TDP1 CPT -23%.
Screening COc1ccccc1CNC(=O)Cn1ccc2cc(S(=O)(=O)N3CCCC3)ccc21 returned ELG1 repair inh 3%, IL-1B inflam inh -6, HT1080-NT tox -1%, TDP1 cell noCPT -10%, HT1080 IDH1KD tx -7% and DT40 TDP1 CPT -14%.
`CCn1c2ccccc2c2cc(CNCc3ccc(OC)cc3OC)ccc21` gave ELG1 repair inh -27%, IL-1B inflam inh -88*, HT1080-NT tox -16%, TDP1 cell noCPT 10µM*, HT1080 IDH1KD tx inconclusive and DT40 TDP1 CPT inconclusive.
Screening Cc1ccc(S(=O)(=O)c2c(N)n(CCCN(C)C)c3nc4ccccc4nc23)cc1 returned ELG1 repair inh inconclusive, IL-1B inflam inh -29, HT1080-NT tox -10%, TDP1 cell noCPT inconclusive, HT1080 IDH1KD tx -13% and DT40 TDP1 CPT inconclusive.
Cc1cc(NC(=O)c2ccc3nc(-c4ccccc4)c(-c4ccccc4)nc3c2)no1 was read as ELG1 repair inh -10%, IL-1B inflam inh 5, HT1080-NT tox -8%, TDP1 cell noCPT -2%, HT1080 IDH1KD tx -6% and DT40 TDP1 CPT -20%.
For CC1(C)Cc2c(cnn2-c2ccccc2)-c2c1c1ccccc1n2CC(O)CCl (stereo not drawn) the results were ELG1 repair inh 26µM*, IL-1B inflam inh 21, HT1080-NT tox 18µM*, TDP1 cell noCPT inconclusive, HT1080 IDH1KD tx 21µM* and DT40 TDP1 CPT inconclusive.
Screening COCCN1CCN(C(=O)c2cnn(-c3ncc4c(n3)-c3ccc(OC)cc3CC4)c2C2CC2)CC1 returned TDP1 cell noCPT -17% and DT40 TDP1 CPT 7%[9.04 µM].

Screening data: PubChem, National Center for Advancing Translational Sciences (NCATS)
